# TROY NFkB inh: inhibitors of TROY-driven NF-kB signaling, primary screen, Q293 LMP1-TROYcd cells, NF-kB luciferase, uHTS; Q293 LMP1-TROYcd NF-kB luciferase reporter, 4 h; 360,000 tested, 0.98% active; AID 1347056, 2019; inhibition, % at 10 µM;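 active means compounds whose plate-normalised and pattern-corrected inhibition of the luciferase reporter signal at the single screening dose is 50% or more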
# Shn3 inh set2: reduction of Shn3 3'UTR firefly luciferase signal, primary screen, Schnurri-3 inhibitor project, cell-based, Clone20 osteoblasts, set 2. Clone20 osteoblast Shn3 3'UTR firefly luciferase, 24 h. inhibition, % at 12.5 µM. 360,000 tested, 0.52% active. AID 588674, 2011;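 active means mean inhibition of at least 75% with every replicate also reaching 75%; inconclusive means mean inhibition at least 75% but some replicate below; inactive means mean inhibition below 75%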;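 further: 0% = median of neutral control wells and 100% = pilot-screen positive control compound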
# Peg3 prom inh: Peg3 promoter-driven luciferase inhibitors, primary screen, cell-based, HeLa, luciferase luminescence; HeLa PEG-Prom luciferase reporter, overnight; inhibition, % at 20 µM; 360,000 tested, 1.7% active;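 active means inhibition of at least 50% at 20 µM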
# TWEAK-Fn14 inh: inhibitors of TWEAK-Fn14 signaling, primary screen, luciferase reporter cells, uHTS; inhibition, % at 10 µM; 360,000 tested, 2% active; AID 1159606, 2016; TWEAK-stimulated Fn14 reporter cells, luciferase luminescence, 8 h; in the data active means inhibition above about 50%
# LMP1 NFkB inh: EBV LMP1-driven NF-kappaB luciferase reporter inhibitors, primary screen, cell-based, luminescence, single point. inhibition, % at 12.5 µM. LMP1-induced NF-kappaB luciferase reporter cells. 350,000 tested, 0.69% active; in the data active means inhibition above about 41%; inconclusive means no clear call, values can overlap the other calls;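 further: 0% = neutral control wells and 100% = reference inhibitor control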
# TRPM1 prom inh: inhibitors of MITF-dependent TRPM1 promoter reporter, primary screen, cell-based, SK-MEL-5, single point, luciferase; AID 488899, 2010; 330,000 tested, 0.83% active; SK-MEL-5 TRPM1 promoter luciferase, 24 h; inhibition, % at 12.5 µM;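 active means mean inhibition across replicates of 60% or more, whatever share of single replicates reaches that level; inconclusive means some that reach 60%, reason not given; inactive means mean inhibition across replicates below 60%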
# * = called active by the depositor; u = inconclusive; x = no result shown. Rows were chosen to be rich in hits. Some 4.1% of all compounds tested hit in one or more screens of this group.
SMILES,TROY NFkB inh,Shn3 inh set2,Peg3 prom inh,TWEAK-Fn14 inh,LMP1 NFkB inh,TRPM1 prom inh
CCCCCN1C(=O)c2cc(OC)ccc2[C@@]2(C(=O)OCC)Cc3cc(Cl)ccc3[C@@H]12,51.8*,x,x,76.7*,x,x
Cc1cccc(-n2c(O)c(/C=C3/C(c4ccccc4)=Nc4ccccc43)c(=O)[nH]c2=O)c1,-0.7,3.8,-56.7,52.9*,1.8,-14.7
O=[N+]([O-])c1ccc(N2CCOCC2)c2cccnc12,5.7,-0.7,18.4,6.5,4.6,11.6
CCCCN=C[C@]12CCC(O)CC1(O)CCC1[C@@H]2CC[C@]2(C)[C@H](C3C=CC(=O)O3)CCC12O (some centres not stated),35.0,-30.8,106.9*,76.3*,2.1,78.5*
CCOC(=O)C1CCN(/C=C2/C(=O)NC(=O)N(c3cccc(C)c3C)C2=O)CC1,5.6,0.5,12.9,-21.3,3.0,-3.6
CCOC(=O)C1SC2(C(F)(F)F)CC1(O)c1c(C)cc(C)nc1O2 (configuration not stated),6.0,7.7,20.8,1.3,10.2,21.3
O=C(COc1ccc2ccccc2c1)N1CCN(CC2CC3C=CC2C3)CC1 (configuration not stated),12.5,1.8,20.2,-1.9,6.4,1.8
CC(=O)N1Cc2cnnn2-c2ccccc2C1C#N (configuration not stated),2.3,0.9,-6.0,9.6,-3.8,-2.3
O=c1ccc2c(O)c3ccoc3cc2o1,9.1,-2.1,-4.6,-4.2,9.7,7.0
N#CC(C#N)=C(N)c1cccnc1,-9.6,-18.5,21.6,5.2,-6.1,-7.1
CN1CCN(Cc2nc3ccccc3n2C)CC1,14.5,2.2,4.4,9.1,-0.2,6.2
Cn1c(NN=O)nc2ccccc21,7.7,89.6*,-5.1,-31.5,5.5,42.5
Cc1cccc(-n2c(O)c(/C=C/C=Nc3ccccc3)c(=O)[nH]c2=O)c1,-12.8,3.6,16.1,21.0,-9.7,-4.3
O=c1c(C=NCc2cccs2)c(O)n(C2CCCCC2)c(=O)n1C1CCCCC1,3.2,9.5,22.1,18.6,-6.8,0.0
O=c1ccc2cc3ccoc3c(O)c2o1,-0.8,4.4,4.5,7.3,-16.5,x
C[N+]1(C)C2CCC1CC(OC(=O)C(CO)c1ccccc1)C2 (configuration not stated),14.4,-3.8,5.0,5.8,1.5,14.0
O=[N+]([O-])c1ccc(N2CCOCC2)c2c1no[n+]2[O-],37.6,60.6,96.1*,103.3*,0.4,x
CCOC(=O)[C@]12Cc3cc4ccccc4cc3[C@H]1N(Cc1ccccc1)C(=O)c1cc(OC)ccc12,40.9,x,x,56.3*,x,x
COc1cc2c3c(c1OC)Oc1ccc(cc1)C[C@H]1c4c(cc(OC)c(OC)c4Oc4ccc(cc4)C[C@@H]3N(C)CC2)CCN1C,18.1,33.1,87.4*,-35.4,-5.0,91.2*
C[C@]12CCC3C(CCC4=CC(O)CC[C@@]43/C=N/O)C1(O)CCC2C1=CC(=O)OC1 (some centres not stated),41.4,14.0,104.9*,83.9*,3.3,85.5*
CCC(C)C12CN3CCN(CC(C)(C3)C1O)C2 (configuration not stated),22.0,7.0,-12.6,16.4,-2.2,2.8
COC(=O)C1(C(=O)O)Cc2cc([N+](=O)[O-])ccc2N2CCCC21 (configuration not stated),-4.9,0.5,7.2,-11.5,8.7,3.9
CC(C)C12CN3CCN(CC(C3)/C1=N\O)C2,5.0,-15.9,3.2,24.3,6.6,2.0
COc1cc2c3cc1Oc1c(OC)c(OC)cc4c1[C@H](Cc1ccc(cc1)Oc1cc(ccc1O)C[C@H]3N(C)CC2)N(C)CC4,10.9,-7.8,70.2*,-24.4,-38.1,80.3*
COc1ccc2[nH]c(C)c(CCNCc3cc(OC)c4c(c3)OCO4)c2c1,64.1*,25.6,3.8,20.1,13.4,-9.7
SMILES,TROY NFkB inh,Shn3 inh set2,Peg3 prom inh,TWEAK-Fn14 inh,LMP1 NFkB inh,TRPM1 prom inh
CN1CCC(O)(c2ccc(Cl)cc2)C(C(=O)c2ccc(Cl)cc2)C1 (configuration not stated),6.6,6.4,-19.7,1.2,2.9,12.6
CC(=O)N1Cc2cnnn2-c2ccccc2C1(C#N)Cc1ccccc1 (configuration not stated),-0.8,-12.1,-6.2,0.9,-6.7,1.3
CCC(=O)[C@@H](C)[C@@H](O)[C@H](C)C[C@@H](C)C1OC(=O)C[C@@]2(O)CC=C(C)C(O2)C(C)=CCCC[C@H](O[C@H]2C[C@@H](OC(N)=O)[C@H](O)[C@@H](C)O2)C=C[C@H](C)C[C@H]1C (some centres not stated),29.1,x,x,88.9*,x,x
Fc1ccc(C(OCCN2CCCC2)c2ccc(F)cc2)cc1,-22.2,5.5,-7.9,6.1,u,-13.1
COC(=O)C[C@]1(C(=O)OC)CN(C#N)N(c2ccc(Cl)cc2)C12c1ccccc1-c1ccccc12,89.0*,97.2*,102.9*,95.5*,89.9*,95.9*
COc1ccc(-n2c(O)c(/C=C3\C=Nc4ccc(Br)cc43)c(=O)[nH]c2=O)c(OC)c1,-33.1,64.2,10.6,55.2*,-13.2,-2.0
CC12CCC3C(CCC4(O)CC(O)CCC34C=NO)C1(O)CCC2C1=COC(=O)C1 (configuration not stated),35.0,10.5,97.1*,75.6*,61.9*,68.7*
NCCCCCC(=O)OC1N=C(c2ccccc2Cl)c2cc(Br)ccc2NC1=O (configuration not stated),18.4,14.3,2.8,18.8,3.2,0.3
Cc1nc2ccc(Br)cc2c(=O)n1-c1ccc([N+](=O)[O-])c(C(F)(F)F)c1,55.8*,-3.7,11.1,36.2,11.1,1.5
Oc1ccc2c3c1OC1c4[nH]c5ccccc5c4C[C@@]4(O)C(C2)N(CC2CC2)CC[C@]314 (some centres not stated),6.0,-6.9,-15.5,3.3,1.3,-14.0
CN(C)C(=S)SSC(=S)N(C)C,-0.6,55.3,55.9*,-6.5,13.2,57.8
Cn1c(O)c(C=Nc2ccccc2Sc2ccccc2)c(=O)n(C)c1=O,10.0,1.6,7.0,-10.1,5.3,4.5
Cc1ccccc1-n1c(O)c(/C=C2/C(c3ccccc3)=Nc3ccccc32)c(=O)[nH]c1=O,-30.3,-13.6,-42.6,55.6*,-8.5,-1.3
CC(=O)OC1CC(OC2C(O)CC(OC3C(O)CC(OC4CCC5(C)C(CCC6C5CCC5(C)C(C7=CC(=O)OC7)C(O)CC65O)C4)OC3C)OC2C)OC(C)C1OC1OC(CO)C(O)C(O)C1O (configuration not stated),44.2,8.1,107.7*,82.8*,30.0,86.0*

# Screening results (PubChem)
